Compounds without any hit were thinned out: in the full panel of roughly 83,000, 20% have a hit.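 Single-dose data. Exposure time 48 hours. Values below 10 considered active.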 A number with no mark means an inactive call. Active and inactive are the calls of the source.
Experiments:
Test in all cases: NCI-60 one-dose screen, 48 h (100 = growth as untreated, 0 = no growth, -100 = all killed)
DU-145 prostate = details: 10 µM unless noted
K-562 leukemia = details: 10 µM unless noted
MALME-3M melanoma = details: 10 µM unless noted
MDA-MB-231 breast = details: 10 µM unless noted
RXF 393 renal = details: 10 µM unless noted
SF-268 CNS = details: 10 µM unless noted
SF-295 CNS = details: 10 µM unless noted
SF-539 CNS = details: 10 µM unless noted
UACC-257 melanoma = details: 10 µM
M14 melanoma = details: 10 µM unless noted
HCT-15 colon = details: 10 µM unless noted
HT29 colon = details: 10 µM unless noted
SNB-75 CNS = details: 10 µM unless noted
SNB-19 CNS = details: 10 µM unless noted
U251 CNS = details: 10 µM unless noted
PC-3 prostate = details: 10 µM unless noted
SK-MEL-5 melanoma = details: 10 µM unless noted
UACC-62 melanoma = details: 10 µM unless noted
LOX IMVI melanoma = details: 10 µM unless noted
SK-MEL-28 melanoma = details: 10 µM unless noted

Row | Structure (SMILES) | growth (DU-145 prostate) | growth (K-562 leukemia) | growth (MALME-3M melanoma) | growth (MDA-MB-231 breast) | growth (RXF 393 renal) | growth (SF-268 CNS) | growth (SF-295 CNS) | growth (SF-539 CNS) | growth (UACC-257 melanoma) | growth (M14 melanoma) | growth (HCT-15 colon) | growth (HT29 colon) | growth (SNB-75 CNS) | growth (SNB-19 CNS) | growth (U251 CNS) | growth (PC-3 prostate) | growth (SK-MEL-5 melanoma) | growth (UACC-62 melanoma) | growth (LOX IMVI melanoma) | growth (SK-MEL-28 melanoma)
1 | COc1ccc(C(=O)n2cc(C=O)c3ccccc32)cc1 | 105% | 82.1% | 93.2% | 91.8% | 106% | 92.5% | 99.6% | 89.2% | 103% | 82.8% | 87.9% | 118% | 99% | 87.5% | 93.9% | 90.5% | 98.1% | 81.6% | 76.2% | 102%
2 | CCOP(=O)(OCC)OC[C@]12CCC(C)(C)C[C@H]1C1=CC[C@@H]3[C@@]4(C)C/C(=C\c5cccnc5)[C@H](OP(=O)(OCC)OCC)C(C)(C)[C@@H]4CC[C@@]3(C)[C@]1(C)CC2 | 30.7% | 9.94% (active) | 19.5% | 44.8% | 58% | 46.1% | 26.7% | 37% | 23.7% | 34.6% | 14.4% | 12% | 80.2% | 40% | 14.7% | 15.6% | -61.3% (active) | 25.5% | 22% | 34.5%
3 | CCN1C(=O)N(CC)C2SC(N/N=C/c3ccc(OC)cc3)=NC21 (stereo not given) | 11.2% | 15.7% | 45.8% | 23.4% | 19.6% | 49.7% | 8.27% (active) | -8.3% (active) | 80.4% | 3.93% (active) | 12% | 15.1% | 27.3% | 23% | 24.5% | 28.9% | -0.548% (active) | 38.4% | 3.58% (active) | 60.2%
4 | COc1ccc(Cn2cc3c(c2-c2cc(OC)c(OC)c(OC)c2)CCCc2cnoc2-3)cc1N | 17.2% | 20.3% | 54.9% | 35.2% | -5.39% (active) | 58% | 0% (active) | 1.95% (active) | 90.3% | 0.685% (active) | 26.8% | 14.6% | -14.5% (active) | 28.7% | 32.6% | 35.5% | 23.1% | 41.5% | 45.1% | 65.9%
5 | NS(=O)(=O)c1ccc(Nc2nc(N/N=C/c3ccc(F)cc3)nc(Nc3ccccc3)n2)cc1 | 31.1% | 54.6% | 57.5% | 61.8% | 57.9% | 41.3% | 70.1% | 62.2% | 47.2% | 57.9% | 79.3% | 4.73% (active) | 96.4% | 69.9% | 11.9% | 39.9% | 38.1% | 60.5% | 60.6% | 63.3%
6 | CC(=O)Nc1ccc(C)c(Nc2cc(-c3ccc(-n4cccn4)cc3)[nH]n2)c1 | 81.5% | 19% | 73.6% | 82.8% | 52.8% | 60.6% | 46.1% | 41.3% | 64.4% | 19.2% | 41.3% | 27.8% | 64.2% | 45.7% | 42.5% | 65.3% | 53.6% | 46.7% | 60% | 61%
7 | COc1cc(C2CC(c3ccc(Nc4nc(NCCO)nc(Nc5ccc(Cl)cc5)n4)cc3)=Nc3c(N)nc(N)nc3N2)cc(OC)c1OC (stereo not given) | 65.7% | 16.4% | 85.7% | 60.6% | 45% | 63% | 77.6% | 80.1% | 92.1% | 81.2% | 54.2% | 60.9% | 91.4% | 47.1% | 38.7% | 41.9% | 53.4% | 77.6% | 53.1% | 96.4%
8 | O=C(NNc1nc2cc(F)c(F)cc2n2cccc12)c1ccncn1 | 22.2% | 16.1% | 34.4% | 36.4% | 30.4% | 18.7% | 15.9% | 6.94% (active) | 15.7% | 12.9% | 23.6% | 27.3% | -6.38% (active) | 27.5% | 17.9% | 33.2% | -19.4% (active) | 19% | 11.7% | 29.4%
9 | COC(=O)c1c(C(=O)OC)c2n(CC(=O)Nc3cccc4cccnc34)c3ccccc3n2c1C(=O)c1ccc(C)cc1 | 105% | 91.2% | 97.7% | 88.4% | 97.8% | 97.2% | 95.1% | 106% | 104% | 99.9% | 97.6% | 102% | 101% | 91.1% | 97.7% | 82.5% | 96.4% | 84.6% | 98.9% | 110%
10 | CC(C)C(=O)Nc1ccc(-c2nc(-c3cccc(O)c3)c(-c3ccnc(Br)c3)[nH]2)cc1 | 69.3% | 7.32% (active) | 40.8% | 58.5% | -31.5% (active) | 54.8% | -40.5% (active) | 34.5% | 52.7% | 49.4% | 65.6% | 41% | 4.68% (active) | 47% | 42.5% | 29.7% | 42.7% | 31.8% | 38.4% | 50.3%
11 | O=C(CSc1nnc(-c2cccs2)n1-c1ccccc1)Nc1ccc(F)cc1 | 107% | 65.4% | 97.4% | 83.1% | 97.9% | 101% | 91% | 89.9% | 103% | 99.2% | 93.6% | 101% | 104% | 91% | 99.5% | 99% | 97.6% | 67.9% | 97.9% | 104%
12 | Nc1nc(N)c2c(n1)NC(c1ccc(Cl)cc1)CC(c1ccc(Nc3nc(NCCO)nc(Nc4ccc(Cl)cc4)n3)cc1)=N2 (stereo not given) | 0.35% (active) | -25.2% (active) | 68.9% | 53% | 43.6% | 51.4% | 47.5% | 83.4% | 107% | 34.5% | 1.91% (active) | -21.8% (active) | 77.9% | 17.2% | -35.6% (active) | 44.1% | 48.4% | 91.2% | -90% (active) | 103%
13 | CC(C)(C)CC(C)(C)n1nnnc1C(Nc1ccccc1)c1cc2cccc3ccc4cccc1c4c32 (stereo not given) | 96.9% | 72.6% | 87.4% | 75.1% | 79.5% | 82.4% | 86.5% | 95.7% | 95.5% | 90.2% | 78.5% | 70.7% | 99.9% | 95.1% | 88.7% | 50.4% | 89.6% | 67.4% | 85.1% | 90%
14 | CC1(COc2ccc3ncc(C#Cc4cncc(C(=O)Nc5cc(C(C)(C)C)on5)c4)n3n2)COC1 | 53.5% | 16.2% | 30.2% | 30.7% | -2.4% (active) | 53.9% | 22.6% | 20.2% | 79.9% | 28.7% | 26% | 101% | 12.8% | 60.9% | 29% | 43.4% | 7.95% (active) | 29.6% | 11% | 51.4%

From PubChem BioAssay (NCI)
